# Assay results reported in PubChem BioAssay (NCATS).
# Records with an inconclusive call do not appear. This is one part of the list. Calls of active or inactive are those of the source. Unless noted, calls come from the whole dose curve; as a rule, active = well fitted curve in the direction sought with a large enough effect; inconclusive = small, poorly fitted or top-dose-only effect, or another doubt; inactive = no such curve, though single readings can be large; an effect the other way counts as inactive or inconclusive.
# Legend:
# [1] = qHTS profiling of the MIPE4 collection as inhibitors of Plasmodium falciparum (DD2) proliferation (Rep 2) (AID 743346; call rule not given here); settings: P. falciparum Dd2 in erythrocytes, SYBR Green DNA, 72 h; at 5.51 µM (top of the series) unless noted
# Outline: (§1)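 Erythrocytes infected with P. falciparum (0.3% parasitemia, 2.5% hematocrit) incubated with compounds 72 h at 37 C, 5% CO2. Lysis with saponin/Triton buffer containing SYBR Green I, overnight at room temperature in the dark; DNA fluorescence (485/535 nm) normalised to 0.29 uM artemisinin and DMSO.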
# [2] = qHTS profiling of the MIPE4 collection as inhibitors of Plasmodium falciparum (HB3) proliferation (AID 743347; call rule not given here;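 note: plate controls were DMSO vehicle wells for no effect and artemisinin wells for full effect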); settings: P. falciparum HB3 in erythrocytes, SYBR Green DNA, 72 h; at 5.51 µM (top of the series) unless noted
# Outline: as §1
# [3] = qHTS for Inhibitors of the vitamin D receptor (VDR): Hit Validation using a Cytotoxicity Assay (AID 602204);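 note: plate controls were DMSO for no effect and high-concentration cycloheximide for full effect; nearly all actives have a fitted effect of over 75% in size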
# Description: The vitamin D receptor (VDR) is a ligand-activated transcription factor and is partially responsible for the regulation of the endocrine system. This includes the transcriptional regulation of genes involved in the production of the parathyroid hormone (PTH) and the regulation of the blood calcium level. High levels of PHT can cause hypercalcemia in the case of primary and tertiary hyperparathyroidism. The VDR-mediated gene regulation, activated by its ligand 1,25-dihydroxyvitamin D3 (1,25-(OH)2D3), is governed by the recruitment of coactivators. Our hypothesis is that small molecules, with the ability to inhibit the interaction between VDR and certain coactivators, are able to selectively modulate VDR-mediated transcription. Our long term objective is the application these VDR-coactivator inhibitors to study the role of VDR-coactivator binding for specific VDR regulated genes. […]
# In a collaboration between the University of Wisconsin, Milwaukee and the NIH Chemical Genomics Center (NCGC) a HTS-compatible enzymatic assay was developed. The assay uses fluorescence polarization as its read-out to measure the inhibition between VDR and coregulator peptide SRC2-3 exerted by small molecules. […] This assay quantifies the amount of ATP generated by living cells and compounds that are active in this assay are undesirable for the project due to cytotoxicity. […]
# Step 8: Read luminescence
# [4] = molecular target: Flap endonuclease 1 (Homo sapiens) (UniProt P39748); assay: qHTS Assay for the Inhibitors of FEN1: Confirmatory Assay for Cherry-picked Compounds (AID 720498); settings: FEN1 flap cleavage, TAMRA/BHQ2 fluorogenic DNA substrate; note: potency is the fitted concentration of half-maximal effect; nearly all actives have a fitted effect of over 60% in size
# Description: The major human flap endonuclease FEN1 is an efficient structure-specific enzyme that recognizes and cleaves a 5'-unannealed DNA flap. It belongs to the RAD2 family nucleases, which are involved in DNA metabolism and are highly conserved in prokaryotes and eukaryotes. FEN1 is a key enzyme in DNA replication, repair and maintenance of genomic stability. 5'-flap removal by FEN1 is critical for Okazaki fragment processing during lagging strand DNA synthesis, long-patch base excision repair (LP BER), and regulating or facilitating recombination events. […] Cells from fen1-/- blastocysts show increased apoptotic cell death after ionizing radiation treatment, and chicken cells lacking the fen1 gene are hypersensitive to DNA alkylating agents, e.g. methylmethane sulfonate (MMS) and N-methyl-N'-nitro-N-nitrosoguanidine (MNNG), as well as hydrogen peroxide. […]
# Three uL of reagents (buffer in column 3 and 4 as negative control and 10 nM FEN1 in columns 1, 2, and 5-48) were dispensed into 1,536-well black solid-bottomed plate. […] The plates were then incubated for 15 min at room temperature, and 1 uL substrate (50 nM final concentration) were added to start the reaction read twice at 0 min read and 15 min on ViewLux reader equipped with 525 nm excitation and 598 nm emission filters. […]
# [5] = qHTS for Inhibitors of the vitamin D receptor (VDR): Hit Validation using a Texas Red Assay (AID 602201); settings: VDR coregulator binding, Texas Red fluorescence polarization; agonist-bound VDR ligand-binding domain; note: potency is the fitted concentration of half-maximal effect
# Outline: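 Fluorescence polarization (Ex 595/Em 615 nm) of Texas Red (7 nM) with 1.5 uM VDR-LBD and LG19078 (final concentrations). Compounds were incubated for 2 hours at room temperature.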
# Flap endonuclease 1 (Homo sapiens), sequence (P39748 whole entry, looked up, the tested form may be a part): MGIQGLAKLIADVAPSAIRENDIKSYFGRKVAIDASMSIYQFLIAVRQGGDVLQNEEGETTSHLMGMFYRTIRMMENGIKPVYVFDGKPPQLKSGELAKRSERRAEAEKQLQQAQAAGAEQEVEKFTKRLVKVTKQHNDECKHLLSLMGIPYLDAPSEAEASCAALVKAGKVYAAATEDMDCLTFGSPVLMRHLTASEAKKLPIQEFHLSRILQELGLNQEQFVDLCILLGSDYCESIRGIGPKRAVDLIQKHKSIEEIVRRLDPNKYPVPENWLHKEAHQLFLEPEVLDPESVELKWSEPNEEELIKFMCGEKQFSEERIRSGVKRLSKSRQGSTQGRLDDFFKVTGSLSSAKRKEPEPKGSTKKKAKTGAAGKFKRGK
smiles,measurement,setting,value
CC1CC2C3CCC4=CC(=O)C=C[C@@]4(C)[C@]3(F)C(O)C[C@]2(C)[C@]1(O)C(=O)CO (stereo not given in full),"parasite growth, % of control (lower = inhibition)",[1],44.9% [at 28.5 µM]
same,"growth, % of control",[2],11.4% [at 28.5 µM]
CCCCOc1ccc(CN2C(=O)C(=O)c3cc(Br)cc(C)c32)cc1OC,outcome,[3],inactive
CCC1CCCCN1CCCNC(=O)c1cc2c(Cl)nc3ccccc3c2s1 (stereo not given),Potency,[4],33.8 µM (active)
CCOc1ccc(NC(=O)c2c(NC(=O)Cc3ccccc3)sc3c2CCC(C)C3)cc1 (stereo not given),Potency,[5],3.55 µM (active)
